# Calls of active or inactive are those of the source. Unless noted, no rule for the calls is given here.
# Assays:
# [1] = test system: Wnt5a (protein binding on small-molecule microarray); assay: Wnt5a binders on small-molecule microarray, primary screen, biophysical, 635/667 nm fluorescence (AID 1142); conditions: 635 nm fluorescence, higher = more signal;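 also: fluorescence read at 667 nm with signal to noise per printed feature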
# [2] = cell viability in Huh7 cells, primary screen, cytotoxicity control for HCV replication inhibitor project, CellTiter-Glo luminescence, basal, 48 h (AID 1143); conditions: Huh7 HCV replicon, higher = more signal, called active from +8 up or from −8 down;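 also: Huh7 hepatoma cells carrying a hepatitis C replication reporter with no stimulus; test concentration not given here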
# [3] = P. aeruginosa biofilm formation inhibitors, primary screen, PAO1 strain, BacTiter-Glo luminescence, LB-PBS (AID 1144); conditions: 12 h, higher = more signal
# [4] = CREB reporter modulators without forskolin, primary screen, cell-based, PC12, CRE-LacZ reporter, unstimulated (AID 1145); conditions: no forskolin, luminescence, 4.5 h, higher = more signal, called active from +8 up or from −8 down
# [5] = CREB reporter modulators under forskolin, primary screen, cell-based, PC12, CRE-LacZ reporter, forskolin-stimulated (AID 1146); conditions: luminescence, 4.5 h, higher = more signal, called active from +8 up or from −8 down;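 also: PC12 cells with 6xCRE LacZ reporter stimulated by forskolin 10 µM; beta-galactosidase reporter signal reflecting CREB driven transcription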
# [6] = biological target: Streptavidin (Streptomyces avidinii) (UniProt P22629); assay: streptavidin binders on small-molecule microarray, primary screen, artefact control for SMM compound annotation, biophysical, 635/667 nm fluorescence (AID 1147); conditions: streptavidin binding, higher = more signal;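 also: signal reflects streptavidin binding to arrayed compounds as a control protein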
# [7] = small-molecule binders of probe aInhba, primary screen, biochemical, small-molecule microarray, 635/667 nm fluorescence (AID 1148); conditions: higher = more signal;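 also: score merges 667nm spot fluorescence with signal-to-noise for antibody binding to printed compounds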
# [8] = biological target: Torsin-1A (Homo sapiens) (UniProt O14656); assay: torsin A binders from cell lysate, primary screen, small-molecule microarray, wild-type, 635/667 nm (AID 1149); conditions: COS7 hTOR1A-WT lysate, 635 nm fluorescence, higher = more signal
# [9] = biological target: Torsin-1A (Homo sapiens) (UniProt O14656); assay: small-molecule binders of mutant TOR1A in lysate, primary screen, cell lysate, small-molecule microarray, COS7 lysate, 635/667 nm fluorescence (AID 1150); conditions: COS7 hTOR1A mutant lysate, 635 nm fluorescence, higher = more signal;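 also: score pools 667 nm emission and signal to noise measuring lysate protein binding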
# [10] = test system: Sonic hedgehog protein (Shh); assay: small-molecule binders of Shh protein, primary screen, biochemical, small-molecule microarray, 635/667 nm fluorescence (AID 1151); conditions: small-molecule microarray binding, 635 nm fluorescence; higher = more signal;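 also: Shh protein binding to compounds spotted on small-molecule microarray slides; score combines spot fluorescence intensity with signal-to-noise across triplicate slides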
# Sequence of Torsin-1A (Homo sapiens) (O14656 whole entry, looked up): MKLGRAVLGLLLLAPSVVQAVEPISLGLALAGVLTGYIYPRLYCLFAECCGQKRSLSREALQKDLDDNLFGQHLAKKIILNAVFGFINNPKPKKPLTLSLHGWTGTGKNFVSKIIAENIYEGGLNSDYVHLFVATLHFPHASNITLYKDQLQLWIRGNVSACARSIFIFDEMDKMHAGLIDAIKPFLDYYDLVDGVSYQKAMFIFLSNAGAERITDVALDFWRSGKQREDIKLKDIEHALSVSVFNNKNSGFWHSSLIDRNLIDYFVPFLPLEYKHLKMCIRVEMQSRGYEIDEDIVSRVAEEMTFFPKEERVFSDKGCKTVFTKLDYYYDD
# Sequence of Streptavidin (Streptomyces avidinii) (P22629 whole entry, looked up): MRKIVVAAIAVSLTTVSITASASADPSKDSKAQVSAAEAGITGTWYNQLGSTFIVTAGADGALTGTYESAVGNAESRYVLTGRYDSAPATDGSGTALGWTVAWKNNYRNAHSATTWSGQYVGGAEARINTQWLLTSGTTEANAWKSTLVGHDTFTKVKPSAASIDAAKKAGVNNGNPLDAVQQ
Compound,composite z-score [1],z-score [2],z-score [3],z-score [4],z-score [5],composite z-score [6],composite z-score [7],composite z-score [8],composite z-score [9],composite z-score [10]
C=CCN1C(=O)[C@]2(O[C@H](CCO)[C@@H]([Si](C)(C)c3ccc(OC)cc3)[C@@H]2C)c2cc(NC(=O)[C@H](C)O)ccc21,0.276,-6.12 (inactive),1.01 (inactive),6.89 (inactive),-0.144 (inactive),0.553,0.339,0.725,0.499,1.34
Cc1ccc(S[C@]2(C(=O)NC3CC3)CC(=O)N(C3CCCCC3)[C@@H]2c2ccc(CO)cc2I)cc1,0.136,-3.4 (inactive),-0.128 (inactive),0.362 (inactive),0.681 (inactive),0.936,-0.0375,0.254,0.582,1.77
COC(=O)[C@]1(Cc2ccccc2N=[N+]=[N-])N=C(c2ccc(OCCCO)cc2)O[C@@H]1c1ccccc1N=[N+]=[N-],-0.104,-5.35 (inactive),0.337 (inactive),2.85 (inactive),-1.04 (inactive),0.105,-0.0762,-1.45,0.283,0.765
C=C(COC)/C(=C/C[C@H](OC(=O)c1ccncc1)c1cccc(OCCO)c1)c1cc(C(=O)OC)ccc1OC,0.176,-0.865 (inactive),0.358 (inactive),8.63 (active),-0.616 (inactive),-0.258,-0.024,0.63,0.849,1.38
Cc1ccc(F)cc1S(=O)(=O)N[C@@H]1CCN(Cc2ccc(-c3ccccc3)cc2)C1,0.116,-6.41 (inactive),0.00325 (inactive),6.48 (inactive),0.959 (inactive),-0.164,-0.128,0.606,0.743,0.98
COc1ccc([Si](C)(C)[C@H]2[C@H](CC(=O)N(CCO)Cc3ccccc3)O[C@@]3(C(=O)N(Cc4cccc(N5CCC5=O)c4)c4ccccc43)[C@@H]2C)cc1,0.526,-6.85 (inactive),-0.216 (inactive),0.469 (inactive),-0.854 (inactive),0.0587,-0.0221,0.795,0.278,2.05
NC(=O)NCC#Cc1ccc2c(c1)[C@]1(C(=O)N2)[C@H](C(=O)NC[C@H](O)c2ccccc2)[C@H]2C(=O)O[C@H](c3ccccc3)[C@H](c3ccccc3)N2[C@@H]1c1ccc(O)cc1,0.545,0.525 (inactive),-0.846 (inactive),-0.465 (inactive),-0.467 (inactive),1.34,0.529,0.325,0.816,1.02
CCOC(=O)C[C@H]1[C@H](OC(=O)c2ccccc2-c2ccccc2)[C@@H](NC(=O)c2ccc3ccccc3c2)c2cc(OCCCO)ccc2N1C(=O)c1ccc2ccccc2n1,0.0952,0.0364 (inactive),-0.756 (inactive),0.311 (inactive),0.429 (inactive),0.162,-0.0087,0.335,0.0486,0.575
COc1ccc([Si](C)(C)[C@@H]2[C@@H](CCn3cc([C@H](O)c4ccccc4)nn3)O[C@]3(C(=O)N(Cc4ccc(N5C(=O)c6cccc7cccc5c67)cc4)c4ccccc43)[C@H]2C)cc1,-0.179,-4.7 (inactive),0.364 (inactive),1.22 (inactive),-1.68 (inactive),-0.378,-0.0762,-0.0204,-0.169,-0.0774
COc1ccc([Si](C)(C)[C@@H]2[C@@H](CC(=O)N(CCO)Cc3ccccc3)O[C@]3(C(=O)N(C)c4ccccc43)[C@H]2C)cc1,0.205,-4.28 (inactive),-0.054 (inactive),11.9 (active),1.37 (inactive),0.92,0.218,0.089,0.152,1.74
CN(C)C(=O)[C@]1(CCC(=O)OC(C)(C)C)N=C(c2ccc(OCCCO)cc2)O[C@@H]1c1ccccc1N=[N+]=[N-],0.928,-1.61 (inactive),0.878 (inactive),0.988 (inactive),0.0155 (inactive),1.38,0.105,1.62,2.11,-0.149
[N-]=[N+]=NCc1ccccc1C[C@@]1(C(=O)NCC(O)CO)N=C(c2ccc(OCCCO)cc2)O[C@@H]1c1ccccc1CN=[N+]=[N-] (stereo not given in full),0.604,-1.84 (inactive),-0.376 (inactive),-0.435 (inactive),-0.554 (inactive),1.43,0.533,0.441,1.39,-0.393
COC(=O)[C@@]1(Cc2ccccc2)[C@H]2c3cc(C(=O)N4CCCC4)n(Cc4ccc(C)o4)c3C[C@H]2CN1C(=O)c1ccccc1,-0.135,-2.17 (inactive),-0.544 (inactive),0.962 (inactive),1.16 (inactive),1.15,0.181,0.0769,0.537,-0.21
COc1ccc(C(O)C2C=CC3C(=O)N(C)C(=O)C3N2Nc2ccccc2)cc1OCc1ccccc1 (stereo not given),0.0512,0.142 (inactive),-0.292 (inactive),1.21 (inactive),-0.389 (inactive),0.863,0.0528,0.155,0.992,-0.237
COc1ccc(C#Cc2ccc3c(c2)[C@]2(C(=O)N3)[C@H](C(=O)NC[C@H](O)c3ccccc3)[C@H]3C(=O)O[C@H](c4ccccc4)[C@H](c4ccccc4)N3[C@@H]2c2ccccc2OCCO)cc1,0.0762,-5.79 (inactive),-0.494 (inactive),-0.463 (inactive),-0.336 (inactive),0.924,0.421,0.123,0.535,1.68
O=C1C2C=CC(C(O)c3cccs3)N(Nc3ccccc3F)C2C(=O)N1c1ccccc1 (stereo not given),0.13,-1.1 (inactive),-1.51 (inactive),-0.714 (inactive),-0.198 (inactive),0.295,-0.159,0.0473,0.605,-0.573
O=C1OCCC/C=C\[C@H]2OC34C=CCN(Cn5nnc6ccccc65)C(=O)[C@H]3N(CCCCCO)C(=O)[C@@H]4C12 (stereo not given in full),-0.883,-0.19 (inactive),-0.477 (inactive),-0.35 (inactive),-0.26 (inactive),-1.21,-0.0762,-2.35,-0.736,0.436
O=C1O[C@@H](c2ccccc2)[C@@H](c2ccccc2)N2[C@@H](c3ccccc3OCCO)[C@]3(C(=O)Nc4ccc(C#CC5(O)CCCCCC5)cc43)[C@@H](C(=O)Nc3nc4ccccc4s3)[C@H]12,0.555,-5 (inactive),0.207 (inactive),0.224 (inactive),0.474 (inactive),1.22,-0.0195,0.711,0.659,0.902
COc1ccc(C(O)C2C=CC3C(=O)NC(=O)C3N2Nc2ccccn2)cc1OCc1ccccc1 (stereo not given),-0.125,0.716 (inactive),-0.484 (inactive),0.629 (inactive),0.124 (inactive),0.428,-0.0256,-0.209,0.435,0.0157
Cc1c(NC(=O)CC#N)c(=O)n(-c2ccccc2)n1C,0.0101,-2.39 (inactive),-0.739 (inactive),-0.671 (inactive),-0.832 (inactive),-0.347,-0.179,0.362,-0.0384,0.642
COC(=O)[C@@]1(Cc2ccccc2N=[N+]=[N-])COC(c2ccc(OCCCO)cc2)=N1,0.193,-2.44 (inactive),0.335 (inactive),0.675 (inactive),1.68 (inactive),0.175,-0.0639,0.678,1.17,-0.0614
